Our source for the growth values is PubChem BioAssay (NCI).

Each structure is given as a SMILES string. Compounds without any hit were thinned out: in the full panel of roughly 83,000, 20% have a hit.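 Activity criterion: percent growth below 10, measured after cells in 96-well plates were exposed to a single compound concentration for 48 hours.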 The source made the active and inactive calls.

The test concerns T-47D breast. The test can be described thus: NCI-60 one-dose screen, 48 h (100 = growth as untreated, 0 = no growth, -100 = all killed). The conditions noted are these: 10 µM unless noted. Here is the method: Growth inhibition of the T-47D human tumor cell line is measured as a screen for anti-cancer activity. Cells are grown in 96 well plates and exposed to the test compound for 48 hours. Compounds are tested at a single concentration, which is 10^-5 M for most compounds. The reported endpoint is percent growth (GI% or GIPRCNT), where numbers from 0 - 100% represent growth inhibition, and numbers from -100% - 0 represent cell death. For example, a value of 40 represents 60% growth inhibition. A value of 0 means no net growth occurred over the course of the experiment. A value of -40 indicates 40% of cells at the beginning of the experiment died by the end of the experiment. A value of -100 means all cells are dead at the end of the experiment.
NCI-60 Human Tumor Cell Lines Screen was performed using the standard one-dose NCI protocol, which is described in more detail at https://dtp.cancer.gov/discovery_development/nci-60/default.htm.
Compounds with GIPRCNT values below 10 were considered active. Activity score was based on GIPRCNT using the following formula: […]
Score is 0 for GIPRCNT values of 100 or above, 50 for GIPRCNT values of 0, and 100 for GIPRCNT values of -100.
In the case of `O=c1oc2ccc(Br)cc2cc1C1=CSc2nc3sc4c(c3c(=O)n2N=C1)CCCC4`, the growth was 76.9% (inactive).

For `C=C1CC[C@@H]2[C@]3(C)COC(c4cn[nH]c4-c4ccc(C)cc4)O[C@@H]3CC[C@@]2(C)[C@@H]1C/C=C1/C(=O)OCC1O` (stereo not given in full), the growth was 39.4% (inactive).

Turning to `O=C(c1ccc(OCCN2CCOCC2)cc1)C1[C@H](c2ccc(Cl)cc2)[C@@H](c2ccccc2)NC12C(=O)Nc1ccc(Br)cc12` (stereo not given in full), the growth is 26.3% (inactive).

Regarding `COc1cccc(COc2ccc(NC(=O)Nc3ccc(Cl)c(C(F)(F)F)c3)cc2)c1`, the growth is 19.5% (inactive).

With `CNS(=O)(=O)c1ccc(Nc2ccc(C(F)(F)F)cc2)c(-c2cn(C)cn2)c1`, the growth was 47.7% (inactive).

In the case of `Cc1cc2nc3c([nH]c2cc1C)c1ccc(=O)cc1n3CCN(C)C`, the growth is 60% (inactive).

With `COc1ccc(-c2ccnc(SCc3cc4cc(Cl)ccc4[nH]c3=O)n2)cc1`, the growth is 62.1% (inactive).

Regarding `COc1cc(/C=C/C(=O)c2nnn(-c3ccc(Cl)cc3)c2C)cc(OC)c1OC`, the growth is 43.2% (inactive).

As for `Cn1cc(NC(=O)c2cc(NC(=O)c3ccc(C#Cc4ccccc4)cc3)cn2C)cc1C(=O)NCCCN1CCOCC1`, the growth was 22.2% (inactive).

As to `COc1cc(/C=C2\C(=N)N=C(SCc3nc4ccccc4[nH]3)NC2=O)ccc1O`, the growth is 99.8% (inactive).

For `O=C(c1ccc(Cl)cc1)c1ccc(OCCCN2CCN(c3ccncc3)CC2)cc1`, the growth is 29% (inactive).

`COc1ccc(/C=C/c2nc3ccccc3c(=O)n2CC(=O)Nc2ccc(OC)cc2)cc1`: the growth was 66.4% (inactive).

With `Cc1ccc(S(=O)(=O)c2nc(S(=O)(=O)c3ccc(C)cc3)c(N3CCN(C)CC3)s2)cc1`, the growth was 38% (inactive).

As for `Cc1cc(=O)oc2cc(OCCCOc3ccc(/C=C/C(=O)Nc4ccccc4N)cc3)ccc12`, the growth is 9.28% (active).

Regarding `CCCSc1nc(NCCc2c[nH]c3ccccc23)c(C#N)c(-c2ccc(F)cc2)n1`, the growth was 26.4% (inactive).

For the molecule `C=C1CCC2C3(C)COC(c4ccccc4F)OC3CCC2(C)C1CC(O)C1=CCOC1=O` (stereo not given), the growth was 42.1% (inactive).

As to `N#Cc1ccc(/C=N/NC(=O)c2[nH]c3ccc(Br)cc3c2-c2ccccc2)o1`, the growth is 23.8% (inactive).

Take `CCCn1cc(-c2nc(Nc3ccc(C(=O)NCCCCNc4cccc5c4C(=O)N(C4CCC(=O)NC4=O)C5=O)cc3)nc3[nH]ccc23)cn1` (stereo not given): the growth was -11% (active).

In the case of `COc1cc(C2CC(c3cc(OC)c(OC)c(OC)c3)=Nc3c(N)nc(N)nc3N2)ccc1Oc1nc(NCCO)nc(N2CCOCC2)n1` (stereo not given), the growth was 90.3% (inactive).

As for `Cc1cc(=O)oc2cc(OCCOc3ccc(/C=C/C(=O)Nc4ccccc4N)cc3)ccc12`, the growth was 15.3% (inactive).

Regarding `CC(C)CCNC(=O)N/C(N)=N/c1nc2ccccc2s1`, the growth was 46.6% (inactive).

As to `COc1ccc(N2N=C(c3ccc4c(c3)OCO4)CC2c2cccc(NC(=O)CCNS(=O)(=O)c3ccc(Cl)cc3)c2)cc1` (stereo not given), the growth was 28.9% (inactive).

As for `O=C(Nc1ccc(C(F)(F)F)cc1)Nc1ccc2oc(=O)ccc2c1`, the growth was 19% (inactive).

As to `CC1=C(C(=O)OCc2ccccc2)C(c2c(O)cc(O)cc2O)n2c(nc3ccccc32)N1` (stereo not given), the growth is 62.6% (inactive).

As to `CCCCCCn1c(O)c(N=Nc2nc(-c3cc4ccccc4oc3=O)cs2)c2ccccc21`, the growth was -12% (active).

Consider `COc1cccc(/C=C/c2nc3ccccc3c(=O)n2CC(=O)Nc2ccc(Cl)cc2)c1`, for which the growth was 6.29% (active).

Regarding `CC(=O)Nc1cccc(Nc2nc(NCc3ccccc3)c3ccccc3n2)c1`, the growth was -60.1% (active).

With `CN1C(=O)/C(=C/c2ccc(C(=O)Nc3ncc(Cc4ccc(Cl)cc4Cl)s3)cc2)SC1=S`, the growth is 23.9% (inactive).

For `C=C1CCC2C3(C)COC(c4cccc(F)c4)OC3CCC2(C)C1C/C=C1/C(=O)OCC1O` (stereo not given), the growth was -5.25% (active).

`CC(C)(C)OC(=O)/C=C/c1cccc2c1C(=O)NC(C)(c1cc3cc(Cl)ccc3oc1=O)N2` (stereo not given): the growth was -3.39% (active).

On to `Cc1cc(C)n(-c2ccc3nnc(-c4ccccc4)n3n2)n1`, for which the growth was 95.5% (inactive).

As to `CCC(C)(C)c1ccc(OCCCCCCN2CCN(c3ccncc3)CC2)cc1`, the growth was -44.4% (active).

On to `CN1CCN(c2ccc(C(=O)/C=C/c3ccc(Br)cc3)cc2)CC1`, for which the growth was 15.2% (inactive).

For `Cn1nc(C(F)(F)F)cc1-c1cc(Cl)c(COc2ccc(Cl)cc2)c(-c2ccc(Cl)c(C(F)(F)F)c2)c1O`, the growth is 13.1% (inactive).

With `CCOC(=O)C1=C(N)N(c2ccccc2)C2=C(C(=O)CC(C)(C)C2)C1c1ccc([N+](=O)[O-])cc1` (stereo not given), the growth is 91.2% (inactive).

As for `CCC(C)(C)c1ccc(OCCCCN2CCN(c3ccncc3)CC2)cc1`, the growth is -41.6% (active).

Consider `C#CCOc1ccc(/C=N/Nc2nc(-c3ccc(Cl)cc3)cs2)cc1OC`, for which the growth was 18.5% (inactive).

In the case of `Cc1cccc(-c2nc(Nc3ccc(C)c(S(N)(=O)=O)c3)c3ccccc3n2)c1`, the growth was 29.1% (inactive).

As for `CCN(CC)c1ccnc(CNCCSC(c2ccccc2)(c2ccccc2)c2ccc(C)cc2)c1`, the growth was -67.8% (active).

For `CC(C)c1ccc2c(N)c(C(=O)Nc3ccc(C(F)(F)F)cn3)sc2n1`, the growth was 23.2% (inactive).
